Source: PubChem BioAssay (Tox21)
Inconclusive results are not listed. A call without a number means that no potency is given here. Active and inactive are the calls of the source. Unless noted, the call rests on the fitted dose curve; in most records, active means well fitted cell-killing curve with a large enough effect in the repeat runs; inconclusive means weak or mixed curves, or effect the other way; inactive means flat fitted curve, though single readings scatter.

Test system: not listed separately
Test: qHTS assay to identify small molecule that activate the aryl hydrocarbon receptor (AhR) signaling pathway - cell viability counter screen (AID 743086); further: nearly all actives have a fitted effect of over 45% in size; further: potency means the concentration at half of the fitted maximal effect
Conditions: HepG2-AhR-luc viability, CellTiter-Fluor, 24 h; series mostly up to 70.3 µM
Outline: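 Cytotoxicity counter screen: CellTiter-Fluor signal (30 min, 37 C) in 4000 HepG2 cells/well carrying the DRE-luciferase reporter, following 24 h compound exposure at 37 C.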
With C=Cc1c(C)c2cc3nc(cc4[nH]c(cc5nc(cc1[nH]2)C(C)=C5CCC(=O)OC)c(CCC(=O)O)c4C)[C@@]1(C)C3=CC=C(C(=O)OC)[C@H]1C(=O)OC the Potency was “inactive”.
For C[C@]12CCC(=O)C[C@@H]1CC[C@@H]1[C@@H]2CC[C@]2(C)C=CC[C@@H]12, the Potency was “inactive”.
For O=C(O)c1c(Cl)c(Cl)c(Cl)c(Cl)c1-c1c2cc(I)c(=O)c(I)c-2oc2c(I)c(O)c(I)cc12, the Potency was 23.7 µM (active).
For C=C1C(=C/C=C2\CCC[C@]3(C)[C@@H]([C@H](C)CCCC(C)(C)O)CC[C@@H]23)C[C@@H](O)C[C@@H]1O, the Potency was “inactive”.
With C=CCNC1=C2C[C@@H](C)C[C@H](OC)[C@H](O)[C@@H](C)/C=C(\C)[C@H](OC(N)=O)[C@@H](OC)/C=C\C=C(/C)C(=O)NC(=CC1=O)C2=O the Potency was “inactive”.
In the case of CC(C)(C)NC[C@H](O)COc1ccccc1C1CCCC1, the Potency is reported as “inactive”.
For Nc1ncnc2c1ncn2[C@@H]1O[C@H](COP(=O)(O)OP(=O)(O)OP(=O)(O)O)[C@@H](O)[C@H]1O, the Potency was “inactive”.
In the case of CNC(C)CCC=C(C)C (stereo not drawn), the Potency is reported as “inactive”.
With OCCN1CCN(CC/C=C2/c3ccccc3Sc3ccc(Cl)cc32)CC1 the Potency was “inactive”.
For NCc1ccccc1CC(=O)N[C@@H]1C(=O)N2C(C(=O)O)=C(CSc3nnnn3CC(=O)O)CS[C@H]12, the Potency was “inactive”.

Molecular target: Peroxisome proliferator-activated receptor gamma (Homo sapiens) (UniProt P37231)
Sequence (P37231 whole entry, looked up): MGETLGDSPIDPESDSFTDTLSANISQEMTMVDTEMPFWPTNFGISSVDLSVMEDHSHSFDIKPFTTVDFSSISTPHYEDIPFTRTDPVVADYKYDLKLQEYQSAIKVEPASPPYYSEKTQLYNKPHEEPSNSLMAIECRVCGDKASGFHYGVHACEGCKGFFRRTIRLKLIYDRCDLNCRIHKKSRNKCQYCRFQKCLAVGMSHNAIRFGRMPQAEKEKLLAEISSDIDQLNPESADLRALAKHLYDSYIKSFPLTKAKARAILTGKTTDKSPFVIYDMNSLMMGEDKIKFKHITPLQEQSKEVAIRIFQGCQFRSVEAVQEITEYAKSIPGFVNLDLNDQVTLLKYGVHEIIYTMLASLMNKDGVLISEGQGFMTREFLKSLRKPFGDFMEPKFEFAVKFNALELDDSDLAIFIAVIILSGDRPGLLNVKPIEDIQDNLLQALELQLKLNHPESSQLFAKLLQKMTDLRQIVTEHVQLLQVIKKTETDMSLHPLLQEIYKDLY
Test: qHTS assay to identify small molecule agonists of the peroxisome proliferator-activated receptor gamma (PPARg) signaling pathway (AID 743094; active means well fitted activation curve with a large enough effect in the signal ratio in the repeat runs, not every such curve was filed as active; the % refers to the signal ratio)
Conditions: HEK293H PPARg-UAS-bla, beta-lactamase FRET ratio, 17 h; series mostly up to 57 µM
Outline: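 Reporter activation was scored by fluorescence of cleaved LiveBLAzer B/G substrate (1 h, room temperature) in PPARg-bla HEK293H cells previously treated 17 h at 37C with DMSO-dissolved compounds.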
For C[Se]CCC(N)C(=O)O (stereo not drawn), the Potency was “inactive”.
For O=C(CCCN1CCC(C(=O)c2ccc(F)cc2)CC1)c1ccc(F)cc1, the Potency was “inactive”.
In the case of CC(=O)Nc1ccc(NC(=S)NC(=O)c2ccc(C(C)(C)C)cc2)cc1, the Potency is reported as “inactive”.
With C[C@]12CC[C@@H]3c4ccc(O)cc4CC[C@H]3[C@@H]1CC[C@@H]2OP(=O)(O)O the Potency was “inactive”.
In the case of CC1(C)[C@@H]2CC[C@@]1(C)[C@H](OC(=O)CSC#N)C2, the Potency is reported as “inactive”.
In the case of COCC(=O)Nc1cc(Sc2ccccc2)ccc1N=C(NC(=O)OC)NC(=O)OC, the Potency is reported as “inactive”.
With CN(C)CC/C=C1/c2ccccc2CSc2ccccc21 the Potency was “inactive”.
In the case of CN1[C@@H]2CC[C@H]1CC(OC(c1ccccc1)c1ccccc1)C2 (stereo partly drawn), the Potency is reported as “inactive”.
With Cc1nc(NS(=O)(=O)c2ccc(N)cc2)nc(C)c1Br the Potency was “inactive”.
For C[C@]12C=CC(=O)N[C@@H]1CC[C@@H]1[C@@H]2CC[C@]2(C)[C@@H](C(=O)Nc3cc(C(F)(F)F)ccc3C(F)(F)F)CC[C@@H]12, the Potency was “inactive”.
For CC1(C)S[C@@H]2[C@H](NC(=O)C(C(=O)O)c3ccsc3)C(=O)N2[C@H]1C(=O)O (stereo partly drawn), the Potency was “inactive”.
In the case of N#Cc1ccc2c(c1)N(CCCN1CCC(O)CC1)c1ccccc1S2, the Potency is reported as “inactive”.
For C=Cc1c(C)c2cc3nc(cc4[nH]c(cc5nc(cc1[nH]2)C(C)=C5CCC(=O)OC)c(CCC(=O)O)c4C)[C@@]1(C)C3=CC=C(C(=O)OC)[C@H]1C(=O)OC, the Potency was “inactive”.
In the case of C[C@]12CCC(=O)C[C@@H]1CC[C@@H]1[C@@H]2CC[C@]2(C)C=CC[C@@H]12, the Potency is reported as “inactive”.
In the case of CC(C)N1CCN(c2ccc(OC[C@H]3CO[C@](Cn4cncn4)(c4ccc(Cl)cc4Cl)O3)cc2)CC1, the Potency is reported as “inactive”.
In the case of O=C(O)c1c(Cl)c(Cl)c(Cl)c(Cl)c1-c1c2cc(I)c(=O)c(I)c-2oc2c(I)c(O)c(I)cc12, the Potency is reported as “inactive”.
For CC(C)(C)NC[C@H](O)COc1ccccc1C1CCCC1, the Potency was “inactive”.
For Nc1ncnc2c1ncn2[C@@H]1O[C@H](COP(=O)(O)OP(=O)(O)OP(=O)(O)O)[C@@H](O)[C@H]1O, the Potency was “inactive”.
For O=C1C(=O)c2ncccc2-c2cccnc21, the Potency was “inactive”.
With CNC(C)CCC=C(C)C (stereo not drawn) the Potency was “inactive”.
In the case of OCCN1CCN(CC/C=C2/c3ccccc3Sc3ccc(Cl)cc32)CC1, the Potency is reported as “inactive”.
In the case of O=c1oc2cc(O)ccc2s1, the Potency is reported as “inactive”.
With NCc1ccccc1CC(=O)N[C@@H]1C(=O)N2C(C(=O)O)=C(CSc3nnnn3CC(=O)O)CS[C@H]12 the Potency was “inactive”.
